An excerpt weighted towards active compounds, which were near 1.1% of everything screened.
MOR-DOR ag: OPRM1-OPRD1 heterodimerization agonism; P35372+P41143; cells, luminescence; activation, % at 9.3 µM; 340,000 tested, 0.3% active;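 note: 0% = vehicle-treated cells and 100% = reference agonist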
Target sequence (P35372 whole entry, looked up): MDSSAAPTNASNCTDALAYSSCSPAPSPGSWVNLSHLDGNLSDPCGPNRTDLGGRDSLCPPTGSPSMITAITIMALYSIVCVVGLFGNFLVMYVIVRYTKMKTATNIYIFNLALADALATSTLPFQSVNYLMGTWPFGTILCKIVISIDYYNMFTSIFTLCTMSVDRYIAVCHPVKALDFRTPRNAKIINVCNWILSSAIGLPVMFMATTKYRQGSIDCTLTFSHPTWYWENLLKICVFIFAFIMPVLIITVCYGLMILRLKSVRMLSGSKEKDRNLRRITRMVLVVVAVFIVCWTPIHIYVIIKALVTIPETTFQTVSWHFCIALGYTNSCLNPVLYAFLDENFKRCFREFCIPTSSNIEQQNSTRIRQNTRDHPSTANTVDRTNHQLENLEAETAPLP
Target sequence (P41143 whole entry, looked up): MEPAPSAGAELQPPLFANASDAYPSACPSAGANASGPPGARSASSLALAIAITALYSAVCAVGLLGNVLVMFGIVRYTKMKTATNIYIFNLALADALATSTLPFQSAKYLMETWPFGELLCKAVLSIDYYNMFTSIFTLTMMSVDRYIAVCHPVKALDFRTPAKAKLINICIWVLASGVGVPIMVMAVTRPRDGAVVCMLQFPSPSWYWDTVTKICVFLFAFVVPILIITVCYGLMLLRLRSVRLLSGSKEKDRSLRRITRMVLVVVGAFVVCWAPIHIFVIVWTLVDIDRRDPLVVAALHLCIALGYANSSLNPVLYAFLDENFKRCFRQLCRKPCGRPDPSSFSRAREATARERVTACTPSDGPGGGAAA
HTR5A inv ctr: inverse agonist of human HTR5A in OPRM1-OPRD1 counter-screen | P47898 | HTR5A cell line, luminescence, inverse agonism | inhibition, % at 9.3 µM | 340,000 tested, 0.083% active | AID 504634; in the data active = inhibition mostly above about 23%, no sharp cut-off; inactive = mostly below about 18%;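 note: 0% = cells with DMSO and 100% = no-cell wells with DMSO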
OPRM1-OPRD1 inv: inverse agonists of human mu-delta opioid receptor heterodimerization | cell-based MOR-DOR heterodimer luminescence, inverse agonism | inhibition, % at 9.3 µM | 340,000 tested, 0.21% active | AID 504357; in the data active = inhibition above about 22%, passing the limit was not always enough;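 note: 0% = cells with DMSO and 100% = wells without cells with DMSO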
HTR5A ag ctr: counter-screen for OPRM1-OPRD1 agonists: human HTR5A agonism; P47898; HTR5A agonist assay, luminescence, cell-based; activation, % at 9.3 µM; 340,000 tested, 0.61% active; AID 504692; in the data active = activation mostly above about 9.5%, no sharp cut-off; inactive = mostly below about 7.6%;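 note: 0% = cells with vehicle only and 100% = reference agonist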
OPRM1-D1 ag cf: OPRM1-OPRD1 heterodimer agonism, confirmation; 830 tested, 45% active; activation, % at 9.3 µM; shares compounds with MOR-DOR ag; cells, MOR-DOR heterodimerization, luminescence complementation;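 note: 0% = vehicle-treated cells and 100% = reference agonist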
HTR5A ag counter: activates human HTR5A in OPRM1-OPRD1 agonist counter-screen | shares compounds with MOR-DOR ag | HTR5A agonist counterscreen, cell luminescence | activation, % at 9.3 µM | 830 tested, 8% active | AID 504905; in the data active = activation above about 17%;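 note: 0% = vehicle-treated cells and 100% = reference agonist response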
MOR-DOR inv conf: OPRM1-OPRD1 heterodimer inverse agonism, confirmation | shares compounds with OPRM1-OPRD1 inv | cells expressing OPRM1/OPRD1 heterodimer, luminescence | inhibition, % at 9.3 µM | 580 tested, 20% active; in the data active = inhibition above about 32%;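 note: 0% = cells with DMSO and 100% = wells lacking cells with DMSO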
HTR5A inv count: inverse agonist of human HTR5A in OPRM1-OPRD1 counter-screen; 580 tested, under 10 active; shares compounds with OPRM1-OPRD1 inv; HTR5A-expressing cells, luminescence, inverse agonism; inhibition, % at 9.3 µM; AID 504914; call rule not given here;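 note: 0% = cells with DMSO and 100% = no-cell wells with DMSO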
* marks the source's active call; other numbers are inactive results; i = inactive; . = no result shown; + = active, no number; ! = not confirmed by another sample. Cut-off read from the data, not from the text of the source, unless noted: active = activation above about 18%; inactive = the rest.

SMILES	MOR-DOR ag	HTR5A inv ctr	OPRM1-OPRD1 inv	HTR5A ag ctr	OPRM1-D1 ag cf	HTR5A ag counter	MOR-DOR inv conf	HTR5A inv count
CCn1cc(CNCc2cn(-c3ccccc3C)nc2-c2ccc(OC)c(F)c2)cn1	243*	10	i	-4	309*	1	.	.
CN(C)C(CNC(=O)CCc1c[nH]c2ccccc12)c1ccccc1 (stereo not drawn)	138*	-3	i	1	20*	9	.	.
COc1ccc(/C=C/C(=O)Nc2ccc3nc4n(c(=O)c3c2)CCCC4)cc1	27*	-33	-124	12*	16	2	.	.
FC(F)(F)c1ccc(C2[C@H]3CN(Cc4cccnc4)[C@H](c4ccccc4)C34CC2(c2cccnc2)C4)cc1 (stereo partly drawn)	49*	-5	-273	-1	68*	-4	.	.
Cc1ccc(NC(=O)Cn2c(O)c(N=NC(N)=S)c3ccccc32)cc1	20*	-32	-91	8	9	6	.	.
Cc1cc(C)nc(NNS(=O)(=O)c2ccc(Cl)cc2)n1	-10	13	45*	-3	.	.	19	7
COc1ccc(C2Nc3ccccc3C(=O)N2Cc2ccco2)cc1COc1ccc(NC(C)=O)cc1 (stereo not drawn)	117*	-10	i	7	68*	-3	.	.
COc1ccc(C(CNC(=O)/C=C/c2c(Cl)nc3ccccn23)N(C)C)cc1 (stereo not drawn)	63*	2	-298	-1	66*	0	.	.
Cc1ccccc1NC(=O)Cn1nnc2ccccc21	0	-2	1	1	.	.	.	.
COc1cc(C)c(CN2CCN(CC(=O)Nc3ccccc3C(=O)NC3CC3)CC2)cc1OC	-2	4	9	-1	.	.	.	.
Cc1csc(=Nc2c(C)n(C)n(-c3ccccc3)c2=O)n1-c1ccccc1	1	3	-3	4	.	.	.	.
Cc1ccccc1NC1=C/C(=N\S(=O)(=O)c2ccc(C(=O)O)cc2)c2ccccc2C1=O	11	5	-63	-2	.	.	.	.
CCCc1nc2c(ccc3ccccc32)cc1CC	1	-9	-3	2	.	.	.	.
CCN(CC)CC(=O)N1CCCC(N2CCN(c3cccc(C(F)(F)F)c3)CC2)C1 (stereo not drawn)	-1	5	5	-2	.	.	.	.
CN1CCN(Cc2nc3ccccc3c(=O)n2Cc2nc(-c3ccc4ccccc4c3)cs2)CC1	20*!	-36	-98	9.0*	49*	-1	.	.
CCCCc1ccc(NC(=O)CSc2nnc(CNC(=O)c3ccco3)o2)cc1	1	6	-5	-3	.	.	.	.
O=C(COC(=O)c1ccc(F)cc1Cl)NC(=O)NC1CCCC1	-1	22	3	-9	.	.	.	.
Cc1nn(C(C)C(=O)NCCCN2CCCCCC2)c(=O)c2cc3sccc3n12 (stereo not drawn)	-1	6	8	-3	.	.	.	.
Cc1cc(C(=O)NNC(=S)NC(C)c2ccccc2)c2ccccc2n1 (stereo not drawn)	-6	-12	34*	3	.	.	5	-13
CCOc1ccc(-c2c(C(=O)N/N=C/c3ccc(C)o3)nnn2-c2nonc2N)cc1	-3	0	17	0	.	.	.	.
CC1CCN(CCCn2c(=S)[nH]c3c(sc4ccccc43)c2=O)CC1	-2	4	12	-1	.	.	.	.
Cc1ccccc1CN1C(=O)C(O)(CC(=O)c2ccncc2)c2ccccc21 (stereo not drawn)	-8	3	45*	-1	.	.	-84	-32
COC(=O)NCC(c1ccc2c(c1)OCO2)N1CCN(c2ccccc2)CC1 (stereo not drawn)	217*	-4	i	0	193*	1	.	.
CNC1=C(N(C(C)=O)c2ccc(Br)cc2)C(=O)c2ccccc2C1=O	6	9	-30	2	.	.	.	.
COc1ccc(N=C2C(=O)Nc3c(C)cccc32)cc1	-11	25	62*	-7	.	.	51*	24
SMILES	MOR-DOR ag	HTR5A inv ctr	OPRM1-OPRD1 inv	HTR5A ag ctr	OPRM1-D1 ag cf	HTR5A ag counter	MOR-DOR inv conf	HTR5A inv count
Cc1ccc(-c2nn(-c3cccc(F)c3)cc2CNCc2cccnc2)o1	26*	-6	-133	2	0	3	.	.
CCOC(=O)C1(CCOc2ccccc2)CCN(Cc2ccc(OC)cc2)CC1	224*	5	i	-1	4	7	.	.
Cc1cc(NC(=O)CSc2ccc(-c3nc4cc(C)c(C)cc4[nH]3)cn2)no1	20*	-12	-106	4	1	12	.	.
CCOC(=O)c1c(N)ssc1=S	-6	23	35*	-1	.	.	20	-11
COc1ccccc1N(CC(=O)NCc1ccco1)S(C)(=O)=O	-2	-8	9	3	.	.	.	.
CCOC(=O)C1(CCOc2ccccc2)CCN(Cc2cccc(-n3cccn3)c2)CC1	33*	-2	-170	1	17	-1	.	.
COc1ccc2[nH]cc(CCNC(C)=O)c2c1	-1	-10	6	3	.	.	.	.
CCOc1ccc2nc(NC3=NC(C)(C)C=C(C)N3)nc(C)c2c1	158*	0	i	0	1	-1	.	.
CC(C)c1ccc(O)c(NC(=S)NC(=O)c2cccnc2)c1	-8	30	43*	-11	.	.	32*	27
O=C(O)CSc1ccc2ccccc2n1	1	-5	-8	2	.	.	.	.
CN1C(=O)/C(=C2/C=Cc3ccccc3N2CCCS(=O)(=O)O)SC1=S	-6	21	32*	-8	.	.	-52	-12
O=C(CSC1=NCCS1)N1CCN(c2ccc(Cl)cc2)CC1	0	-5	1	-1	.	.	.	.
Cc1ccccc1NC1(C#N)C(=O)Nc2ccccc21 (stereo not drawn)	-12	4	58*	-7	.	.	-251	-6
O=C(CSc1nnc(Cc2ccccc2)o1)Nc1ccc(N2CCOCC2)cc1	0	-5	1	3	.	.	.	.
CCN(CC)Cc1cc(Nc2c3ccccc3nc3c4ccccc4n(C)c23)cc(CN(CC)CC)c1O	144*	-7	i	2	149*	-3	.	.
C=CCSc1cc(C)nc2c(-c3ccc(Cl)cc3)c(C)nn12	-5	38	28*	0	.	.	-52	-2
O=C1C(Cl)=C(N2CCOCC2)C(=O)N1c1cccc(Cl)c1	0	30	-1	2	.	.	.	.
Cc1cccc(C)c1NC(=S)N1CCCN(Cc2ccc(F)cc2)C1	0	-12	1	0	.	.	.	.
